PME-1 primary: PME-1 inhibitors via competitive probe labeling, primary screen, biochemical, fluorescence polarization, FP-Rh probe, HTS. Protein phosphatase methylesterase 1 (Homo sapiens), Q9Y570. recombinant PME-1. inhibition, % at 5.9 µM. 0.53% of 320,000 active. AID 2130, 2009;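 active = inhibition above the campaign mean of all compounds plus 3 SD, cut at about 26% in these data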;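 note: competitive labeling of PME-1 active site by serine hydrolase directed probe; 0% = PME-1 with DMSO and 100% = wells lacking PME-1 enzyme; inhibitors block probe labeling so polarization falls and inhibition rises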
PAFAH1B3 inh: PAFAH1B3 enzyme inhibitors, primary screen, biochemical, fluorescence polarization, human; Platelet-activating factor acetylhydrolase IB subunit alpha1 (Homo sapiens), Q15102; recombinant PAFAH1B3, FP-rhodamine probe; inhibition, % at 3.39 µM; 0.28% of 340,000 active; AID 492972, 2010;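 active = inhibition above the screen-wide average of all tested compounds plus 3 SD, cut at about 25% in these data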;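 note: 0% = enzyme with DMSO only and 100% = wells lacking PAFAH1B3 protein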
Target sequence (Q15102 whole entry, looked up): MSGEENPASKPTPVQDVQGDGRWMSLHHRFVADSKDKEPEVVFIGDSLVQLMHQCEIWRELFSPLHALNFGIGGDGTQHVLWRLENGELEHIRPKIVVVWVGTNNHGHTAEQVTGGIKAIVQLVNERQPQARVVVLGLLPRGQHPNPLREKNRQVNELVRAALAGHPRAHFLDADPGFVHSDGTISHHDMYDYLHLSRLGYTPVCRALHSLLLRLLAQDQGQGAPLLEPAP
Fam108B inh: mouse Fam108B serine hydrolase inhibitors, primary screen, counter-screen for RBBP9 inhibitor project, biochemical, fluorescence polarization; AID 1947, 2009; recombinant Fam108B, FP-Rh probe fluorescence polarization; inhibition, % at 9.51 µM; 0.33% of 300,000 active;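 active = inhibition above the screen mean inhibition plus 3 SD, computed separately per campaign, cut at about 18% in these data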;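 note: inhibitors lower polarization as less probe binds the enzyme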
pPAFAH inh: pPAFAH enzyme inhibitors, primary screen, biochemical, fluorescence polarization, human. Platelet-activating factor acetylhydrolase (Homo sapiens), Q13093. recombinant pPAFAH, FP-rhodamine probe fluorescence polarization. inhibition, % at 3.39 µM. 1.5% of 330,000 active;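 active = inhibition above the mean inhibition across the screen plus 3 SD, cut at about 25% in these data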;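 note: inhibitors block binding of the rhodamine activity-based probe so polarization drops; 0% = enzyme with DMSO and 100% = wells lacking pPAFAH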
PAFAH1B2 FP inh: PAFAH1B2 enzyme inhibitors, primary screen, biochemical, fluorescence polarization, human; Platelet-activating factor acetylhydrolase IB subunit alpha2 (Homo sapiens), P68402; recombinant PAFAH1B2, FP-rhodamine activity probe; inhibition, % at 3.39 µM; 1.2% of 340,000 active; AID 492953, 2010;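 active = inhibition above the mean of all tested compounds plus 3 SD, cut at about 24% in these data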;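 note: 0% = enzyme with DMSO and 100% = wells lacking PAFAH1B2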
Target sequence (P68402 whole entry, looked up): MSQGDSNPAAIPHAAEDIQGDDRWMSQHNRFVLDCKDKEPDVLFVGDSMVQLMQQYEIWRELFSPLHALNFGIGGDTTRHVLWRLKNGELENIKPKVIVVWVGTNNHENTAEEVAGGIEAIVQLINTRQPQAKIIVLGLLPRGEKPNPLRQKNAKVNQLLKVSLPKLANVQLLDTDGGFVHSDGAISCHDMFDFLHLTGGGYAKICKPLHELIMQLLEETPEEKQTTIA
PAFAH2 inh: PAFAH2 enzyme inhibitors, primary screen, biochemical, fluorescence polarization, human; Platelet-activating factor acetylhydrolase 2, cytoplasmic (Homo sapiens), Q99487; recombinant PAFAH2, FP-rhodamine activity probe; inhibition, % at 3.39 µM; 0.99% of 340,000 active;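 active = inhibition above the mean over all tested compounds plus 3 SD, cut at about 30% in these data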;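 note: inhibitors block probe labeling of enzyme so polarization drops; 0% = enzyme with DMSO and 100% = wells lacking PAFAH2 protein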
PAFAH2 FP conf: PAFAH2 enzyme inhibitors, confirmation, biochemical, fluorescence polarization, human; 65% of 2,300 active; recombinant PAFAH2, FP-rhodamine activity probe; shares compounds with PAFAH2 inh; inhibition, % at 3.39 µM;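 active = mean inhibition over three repeats above a set limit taken from the earlier primary screen, cut at about 30% in these data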;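 note: inhibitor blocks binding of rhodamine activity probe so polarization falls; 0% = enzyme with DMSO and 100% = wells lacking PAFAH2 protein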
* marks the source's active call; other numbers are inactive results; . = no result given. An excerpt weighted towards active compounds, which were near 2.8% of everything screened.

SMILES | PME-1 primary | PAFAH1B3 inh | Fam108B inh | pPAFAH inh | PAFAH1B2 FP inh | PAFAH2 inh | PAFAH2 FP conf
CCCNC(=O)COC(=O)c1ccc(OCC(=O)Nc2ccccc2OC)c(OC)c1 | -1 | -6 | 5 | -2 | 0 | 51* | 45*
COCCOC(=O)c1c(C)n(C)c2ccc(OC(=O)c3ccco3)cc12 | 2 | -10 | 5 | 0 | 4 | -2 | .
COc1ccc(C(=O)NC(C)c2cccnc2)cc1S(=O)(=O)N(C)Cc1ccccc1 (configuration not stated) | . | 3 | . | 1 | -1 | -1 | .
Cc1cccc(C)c1NC(=O)COC(=O)c1ccc2[nH]c3c(c2c1)CCCC3 | -3 | 3 | -5 | 12 | -2 | 70* | 62*
CC1CCC(NC(=O)COC(=O)c2cccnc2Cl)CC1 (configuration not stated) | 1 | 17 | . | 8 | 7 | 70* | 42*
O=c1c2ccccc2nc(COc2ccccc2)n1/N=C/c1ccc(O)c(O)c1 | 18 | 11 | 4 | 22 | 4 | 30* | 24
C=CCOc1ccc(C2C3=C(CCCC3=O)N(CC(=O)O)C3=C2C(=O)CCC3)cc1OCC | 4 | 6 | 1 | 5 | 2 | 2 | .
CCCCCCCc1nc2nc(C)c(Br)c(=O)n2[nH]1 | 4 | 10 | 0 | 20 | 13 | 38* | 35*
CCc1ccc(OCC(=O)OCC(=O)NC2CCCC(C)C2C)cc1 (configuration not stated) | . | 10 | . | 8 | 7 | 7 | .
CC(=O)Nc1cc(C(=O)OCC(=O)c2ccc(C)cc2)ccc1C | -3 | 2 | 4 | 21 | 6 | 22 | .
CC1=C/C(=C\c2ccc3c(c2)OCO3)C(=O)S1 | 1 | 4 | -2 | 20 | -5 | 3 | .
Cc1cc(NCCCO)n2nc(-c3cccs3)cc2n1 | -1 | 1 | 1 | 1 | 5 | -4 | .
O=C(COC(=O)c1cccnc1Cl)NC1CCCCC1 | . | 6 | . | 2 | 6 | 72* | 49*
Cc1c(CCC(=O)O)c(=O)oc2c(C)c3occ(-c4ccc(Br)cc4)c3cc12 | . | 7 | . | . | 5 | 11 | .
O=C(NNC(=O)c1cccc(O)c1)Nc1ccc([N+](=O)[O-])cc1 | 2 | 7 | 6 | -3 | 4 | 49* | 1
O=C(COC(=O)/C=C/c1ccc([N+](=O)[O-])cc1)NC(=O)NC1CCCCC1 | . | -2 | . | 6 | 3 | 4 | .
CCOc1ccc2[nH]c(C(=O)N/N=C/c3ccc(OC)cc3)cc2c1 | . | 1 | . | . | 2 | -6 | .
COc1ccccc1CNC(=O)COC(=O)/C=C/c1cccs1 | 1 | 6 | 3 | 14 | 5 | 50* | 37*
Cc1ccccc1S(=O)(=O)Cc1ccc(C(=O)NCc2ccco2)o1 | 1 | 2 | -1 | 9 | 6 | 1 | .
Cc1ccc(C(=O)OCC(=O)Nc2ccc3c(c2)OCCO3)cc1C | . | -2 | . | . | 0 | 58* | 52*
CC(NC(=O)OCc1ccccc1)c1ccccc1 (configuration not stated) | -4 | 1 | 2 | 1 | 15 | 8 | .
Cc1ccc(Cl)cc1NC(=O)COC(=O)c1ccc(CN2CCCC2=O)cc1 | -4 | 5 | . | 4 | 0 | 60* | 43*

Assay outcomes: PubChem BioAssay, The Scripps Research Institute Molecular Screening Center
